FLuc inh = firefly luciferase inhibition; P08659; purified firefly luciferase, luminescence, 8 min; Potency, µM (doses to about 57.1 µM), inactives show at the highest dose activity change, negative = inhibition, actives largely listed as inhibitors; actives 2.2% (n = 72,000); AID 411; further: on the % scale 0 is the no-effect control and ±100 the full control effect; nearly all actives have a fitted effect of over 40% in size
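Inhibition of light generation by firefly luciferase from ATP and luciferin was profiled with concentration-response curves per sample, ATP held at 10 uM within the enzyme's linear range. Plates were read by luminescence after an 8-minute ambient incubation.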
Tau fil binding = binds recombinant human tau filaments; P10636; recombinant tau filaments, thioflavin S fluorescence, 15 h; filaments grown with octadecylsulfate alongside compound; Potency, µM (highest dose often 57.1 µM), without a hit: at the top dose activity change, negative = inhibition; actives 2% (n = 71,000);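 further: on the % scale 0 is the no-effect control and ±100 the full control effect; actives lower thioflavin S fluorescence by blocking filaments or displacing dye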
Target sequence (P10636 whole entry, looked up): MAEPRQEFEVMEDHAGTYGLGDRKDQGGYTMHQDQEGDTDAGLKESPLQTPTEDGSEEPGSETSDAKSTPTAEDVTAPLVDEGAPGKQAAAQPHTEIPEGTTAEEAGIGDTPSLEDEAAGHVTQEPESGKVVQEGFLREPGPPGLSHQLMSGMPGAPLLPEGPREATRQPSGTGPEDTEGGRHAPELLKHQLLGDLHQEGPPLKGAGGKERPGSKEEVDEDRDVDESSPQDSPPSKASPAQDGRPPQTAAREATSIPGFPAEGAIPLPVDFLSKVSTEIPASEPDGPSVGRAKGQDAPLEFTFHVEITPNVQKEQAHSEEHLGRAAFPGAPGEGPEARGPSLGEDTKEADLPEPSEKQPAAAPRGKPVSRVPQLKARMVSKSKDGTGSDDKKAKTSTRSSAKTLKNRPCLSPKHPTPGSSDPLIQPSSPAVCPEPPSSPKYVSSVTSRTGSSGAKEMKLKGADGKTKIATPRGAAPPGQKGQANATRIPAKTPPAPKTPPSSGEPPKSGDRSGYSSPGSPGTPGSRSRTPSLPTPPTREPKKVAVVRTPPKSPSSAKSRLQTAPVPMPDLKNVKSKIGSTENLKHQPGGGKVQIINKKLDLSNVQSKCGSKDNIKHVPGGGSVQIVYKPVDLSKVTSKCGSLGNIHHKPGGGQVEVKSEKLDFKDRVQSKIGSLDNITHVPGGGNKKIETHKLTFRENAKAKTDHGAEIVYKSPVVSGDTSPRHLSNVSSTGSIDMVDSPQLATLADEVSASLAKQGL
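Quantitative HTS: thioflavine S signal from ODS-induced tau filaments, excited at 450 nm, emission 510 nm. Conditions: 1 uM tau, 30 uM ODS, 15 h at 37 C, pH 7.4.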
p53ts 39C kill = p53ts cell cytotoxicity, nonpermissive temperature; H1299-p53A138V viability at 39C, ATP luminescence, 24 h; Potency, µM (series often up to 46.1 µM), inactives show top-dose activity change, negative = cell killing, actives largely listed as cytotoxic; actives 1.5% (n = 130,000); further: on the % scale 0 is the no-effect control and ±100 the full control effect; nearly all actives have a fitted effect of over 55% in size
p53ts 32C tox = kills p53ts cells at the permissive temperature; actives 0.93% (n = 130,000); AID 924; Potency, µM (titrated, usually from 46.1 µM), for the others: top-dose activity change, negative = cytotoxicity, hits mostly cytotoxic; H1299-p53A138V at 32C, ATP luminescence viability, 24 h;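 further: 0% = DMSO and -100% = full killing by reference compound; nearly all actives have a fitted effect of over 55% in size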
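Viability by ATPlite luminescence after 24 h compound treatment (up to 46 uM) at the permissive 32C. Cells are H1299 carrying p53 A138V. Scale runs from DMSO basal to 100 uM tamoxifen as full kill; AC50 from Hill fits.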
Imprint erasure = genomic imprint erasure induction; mouse ES Peg3-LacZ reporter, beta-gal luminescence, 40 h; Potency, µM (series often up to 60.7 µM), inactives show top-dose activity change, positive = activation, actives largely listed as activators; actives 0.02% (n = 110,000); AID 1948
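Gelatin-coated wells received 300 freshly trypsinized female ES cells with a Peg3LacZ-Neo reporter on the maternal allele, then incubated 40 hours at 37C. BetaGlo was added for 5 minutes at room temperature before a single luminescence read.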
Active calls of the source: *; i = inactive; ? = inconclusive; / = no result shown; [ ] = dose if it differs, or a comment. A selection: hits, their analogues and other compounds. The true share with any hit is near 3.4%. The call rests on the fitted dose curve; in most records, active means well fitted curve in the direction sought with a large enough effect; inconclusive means small, poorly fitted or top-dose-only effect, or another doubt; inactive means no such curve, though single readings can be large; an effect the other way counts as inactive or inconclusive. Potency means the concentration at half of the fitted maximal effect.

SMILES | FLuc inh | Tau fil binding | p53ts 39C kill | p53ts 32C tox | Imprint erasure
CCCCCCCC[N+](CCCCCCCC)(CCCCCCCC)CCCCCCCC | / | 400% | 16µM* | ? | -17%
COc1cc(OC)c(NC(=O)CCCn2nc(C)c3sc4ccccc4c3c2=O)cc1Cl | / | / | 13µM* | -26% | -22%[10.9 µM]
COc1ccc(Br)cc1CNC(=O)c1ccc2c(c1)nc1n2CCC(C)C1 (configuration not stated) | / | / | -15% | -3% | 8%[10.9 µM]
Cc1ccn2cc(-c3ccc(C)c(NS(=O)(=O)c4ccc(Cl)cc4)c3)nc2c1 | / | / | -14% | -5% | -6%[10.9 µM]
O=C(Nc1ccc2c(c1)OCCO2)C1CCC1 | -3% | 5% | -7% | -5% | -23%
Cc1ccc(NC(=O)c2c(C)oc3ccc(O)c(CN4CCCCC4)c23)cc1 | / | / | -5% | 0% | -7%[10.9 µM]
COc1cc(OC)cc(-c2nc3nc(C)c(CCC(=O)Nc4cc(C)cc(C)c4)c(C)n3n2)c1 | / | / | -13% | -2% | 4%[10.9 µM]
c1ccc2c3c([nH]c2c1)-c1[nH]ncc1CC3 | -5% | 22% | -15% | 8% | -3%
COc1ccc(Cl)cc1-c1nc(-c2ccncc2)no1 | 0% | 1% | 9% | 13% | -1%
c1ccc(-c2cn3nc(-c4ccccc4)sc3n2)cc1 | 0.13µM* | 1% | ? | 1µM* | 1%
O=C(Nc1ccc2c(c1)OCCO2)c1ccco1 | 10µM* | 1% | 13µM* | 16µM* | -87%
CCn1c(=O)n(CC)c2cc(N3CCCC3)c(NC(=O)Nc3cc(C)cc(C)c3)cc21 | / | / | 13µM* | ? | 3%[10.9 µM]
O=C(COC(=O)c1cccs1)c1ccc2c(c1)OCCO2 | 0.32µM* | 15% | -27% | ? | -44%
CCCCCCCCCCCCC/C=C\[C@@H](O)[C@@H](N)CO | 1% | 32µM* | ? | -8% | -29%
Cn1c(=O)cc(N2CCc3ccccc32)[nH]c1=O | -16% | -9% | -4% | -9% | -2%
O=C(Nc1cccc(NC(=O)c2nccc3ccccc23)c1)c1ccco1 | 13µM* | -11% | ? | ? | /
CCOc1ccc(N/C=C/C(=O)c2ccccc2)c([N+](=O)[O-])c1 | / | / | 5.6µM* | / | /
CN1C[C@@H](C(=O)N[C@]2(C)O[C@]3(O)[C@H]4CCCN4C(=O)[C@H](Cc4ccccc4)N3C2=O)C[C@H]2c3cccc4[nH]cc(c34)C[C@@H]21 | 2% | -2% | 6% | 10% | /
Cc1ccc(C(=O)CC2(O)C(=O)N(CCc3ccccc3)c3ccc(Cl)cc32)cc1 (configuration not stated) | / | / | 16µM* | ? | -12%[10.9 µM]
COc1ccc(-c2cn3c(n2)sc2cc(C(=O)Nc4ccc(C)cc4C)ccc23)cc1 | / | / | -5% | 3% | -14%[10.9 µM]
CNC/C(Cl)=N/S(=O)(=O)c1ccc(C)cc1 | 0%[11.4 µM] | 19%[11.4 µM] | -13%[9.22 µM] | 5%[9.22 µM] | -9%[10.9 µM]
Cc1ccc(OCc2nnc(-c3ccccc3)o2)cc1 | / | / | -24% | 5% | -9%[10.9 µM]
Cc1ccc(-n2c(=O)c3c4c(sc3n(Cc3cccc(Cl)c3)c2=O)CCC4)cc1C | / | / | -13% | 7% | -13%[10.9 µM]
CC1CCC/C(=C\Nc2ccccc2C(=O)O)C1=O (configuration not stated) | -5% | 6% | 6% | -14% | -4%
CC(C)c1nc2ccc(C(=O)NCc3ccccc3Br)cc2o1 | / | / | -17% | 1% | 8%[10.9 µM]
SMILES | FLuc inh | Tau fil binding | p53ts 39C kill | p53ts 32C tox | Imprint erasure
CCCCCCc1c(O)c2ccccc2[nH]c1=O | -3% | -17% | -2% | -8% | /
COc1cccc(NC(=O)Cn2c(SCC(=O)N3CCOCC3)nc3ccccc32)c1 | 0% | 6% | 0% | -13% | -6%
CC(C)Oc1ccc(C(=O)Nc2ccc(N3CCCC3)cc2)cc1 | -13% | 2µM* | 3% | -17% | -9%
COc1ccc(-c2nsc3c(N4CCN(S(=O)(=O)c5ccccc5)CC4)ncnc23)cc1 | 3% | -1% | -3% | 3% | /
CC(C)C(=O)NCC(c1ccc2c(c1)OCO2)N1CCN(c2ccccc2)CC1 (configuration not stated) | / | / | -16% | -4% | 2%[10.9 µM]
O=C(Nc1ccc2c(c1)OCCO2)c1ccccc1F | 5µM* | ? | 7.9µM* | 5µM* | -89%
CCOC(=O)c1cccc(NC(=O)Cn2c(=O)nc(-c3ccccc3)c3ccccc32)c1 | / | / | -26% | -8% | -8%[10.9 µM]
CC1CCc2c(cc(-c3ccccc3)n2-c2ccc(C(=O)NC(C)C)cc2)C1 (configuration not stated) | / | / | 16µM* | 44% | -14%[10.9 µM]
CN(C(=O)c1ccco1)c1nnc(C23CC4CC(CC(C4)C2)C3)s1 | 20µM* | 14% | ? | ? | -14%
COc1cccc(Cn2c(=O)c(-c3cc(F)cc(F)c3)nc3cncnc32)c1 | 1%[11.4 µM] | 13µM* | -17% | -6% | -15%
CCS(=O)(=O)c1ccccc1C(=O)Nc1ccc(-c2nc3ccccc3s2)cc1 | / | / | -4% | 5% | 20%[10.9 µM]
Cc1ccc(-c2cc(C(=O)Nc3cccnc3)c3ccccc3n2)o1 | 7.9µM* | -20% | -11% | -17% | -33%
Cc1c(/C=C/C(=O)c2cccs2)cnn1C | / | / | -10% | -9% | /
COc1ccccc1CNc1nc(-c2ccccc2OC)nc2ccccc12 | -4%[2.29 µM] | 4µM* | 4% | 4% | -9%
Oc1cccc(/C=N/c2c(-c3ccco3)nc3ccccn23)c1 | / | / | 13µM* | ? | /
Cc1ccc(-c2ccc(SCC(=O)Nc3nonc3C)nn2)cc1 | 7.9µM* | -2% | ? | -28% | -50%
CCNc1nc(-c2ccc(Cl)cc2)cs1 | 13µM* | -11% | -28% | -11% | -32%
CC1CN(C(c2cccs2)c2sc3ncnn3c2O)CC(C)O1 (configuration not stated) | 0% | -8% | 14% | 12% | -4%
CCc1cc(N2CCOCC2)cc2c1[nH]c1ccccc12 | -4% | 25µM* | 10% | 6% | -1%
COc1ccc(CCN(C)CCCOc2ccc(S(=O)(=O)c3[nH]c4ccccc4c3C(C)C)cc2)cc1OC | 1% | -46% | 13µM* | 25µM* | -29%
CCOc1ccc(NC(=O)N2CCC(CN3CCc4ccccc4C3)CC2)cc1 | / | / | / | -8% | /
N[C@H](Cc1ccc(F)cc1)C(=O)O | 0% | -6% | -4% | 16% | /
Cc1ccccc1Cn1cc(NC(=O)c2cc3nc(-c4ccco4)cc(C(F)(F)F)n3n2)cn1 | ? | 3.2µM* | -18% | -9% | -17%
CCCCN1C(=O)CN(C2CCCCC2)C(=O)C1c1ccc(OC(C)C)c(OC)c1 (configuration not stated) | / | / | -16% | -10% | -12%[10.9 µM]
Cc1cc(C(=O)CN2C(=O)c3ccccc3S2(=O)=O)c(C)n1-c1ccccc1 | 7.9µM* | -8% | 7.9µM* | 13µM* | -61%

Screening results from PubChem BioAssay.
